Most compounds without a hit are left out; they make up all but 9.3% or so of the library.
FMDV inh: antivirals against foot and mouth disease virus; FMDV antiviral cell-based qHTS; Potency, µM (top dose mostly 57.9 µM), for the others: at the highest dose activity change, negative = inhibition, usual class: inhibitors; hit rate 1.2% among 410,000; calls by dose curve; tested in HEK293T cells; further: read-out not given here; potency means the concentration at half of the fitted maximal effect; nearly all actives have a fitted effect of over 45% in size
Sm TGR block: blocks Schistosoma mansoni thioredoxin glutathione reductase | hit rate 3% among 360,000 | purified TGR, DTNB reduction, TNB absorbance 405 nm | Potency, µM (doses to about 114 µM), without a hit: at the highest dose activity change, negative = inhibition, usual class: inhibitors | AID 485364; further: potency means the concentration at half of the fitted maximal effect; nearly all actives have a fitted effect of over 60% in size
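First, TGR (20 nM dispensed) and NADPH were mixed with compound. Second, a 15 min room-temperature incubation followed. Third, further NADPH and then DTNB were added to start the reaction. Finally, TNB absorbance was monitored kinetically.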
HCMV antiviral: inhibitors of human cytomegalovirus; activity change, negative = inhibition, % at 57.5 µM; hit rate 4.5% among 410,000; HFF cells, HCMV-luciferase reporter, 72 h; active compounds read low; AID 1259415; in the data active means activity change below about -60%; inconclusive means no clear call, values can overlap the other calls; inactive means above about -39%
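HFF cells seeded 16 h at 37C, treated with compounds, infected with luciferase-reporter HCMV at MOI 1 PFU/cell; luciferase read at 72 h post infection, normalized to buffer-only and Salinomycin controls.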
Vaccinia mCherry: inhibitors of vaccinia virus infection (mCherry reporter signal); Vaccinia virus mCherry reporter infection, fluorescence; Potency, µM (highest dose often 36.5 µM), for the others: at the highest dose activity change, negative = inhibition, usual class: inhibitors; hit rate 0.63% among 310,000; AID 720579; calls by dose curve; tested in A549 cells; further: potency means the concentration at half of the fitted maximal effect; nearly all actives have a fitted effect of over 35% in size
Vaccinia Venus: vaccinia inhibition (Venus reporter). Vaccinia virus Venus reporter expression, fluorescence. Potency, µM (top dose mostly 36.5 µM), for inactives: top-dose activity change, negative = inhibition, hits mostly inhibitors. hit rate 0.46% among 330,000. AID 720580; calls by dose curve; tested in A549 cells; further: potency means the concentration at half of the fitted maximal effect; nearly all actives have a fitted effect of over 30% in size
HCV inhibitor: inhibitors of hepatitis C virus infection. Huh7.5.1 HCVcc-Cre infection, luciferase reporter, 44 h. Potency, µM (doses to about 41.8 µM), for inactives: top-dose activity change, negative = inhibition, most hits filed as inhibitors. hit rate 3.4% among 340,000. AID 651820; further: potency means the concentration at half of the fitted maximal effect
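HCVcc-Cre virus at an moi near 0.5 was added right after compound to cells cultured 4 h from seeding (1,000 cells/well). Luciferase activity was determined 44 h later, 15 min after substrate addition at RT.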
* hit, by the source's call; i = inactive; ? = inconclusive; nt = not tested or not shown; + = active, no number; [ ] = remark or other dose. Unless noted, the call rests on the fitted dose curve; in most records, active means well fitted curve in the direction sought with a large enough effect; inconclusive means small, poorly fitted or top-dose-only effect, or another doubt; inactive means no such curve, though single readings can be large; an effect the other way counts as inactive or inconclusive. On the % scale 0 is the no-effect control and ±100 the full control effect.

SMILES	FMDV inh	Sm TGR block	HCMV antiviral	Vaccinia mCherry	Vaccinia Venus	HCV inhibitor
O=C(/C=C/c1ccco1)N(Cc1ccccc1)C1CCS(=O)(=O)C1 (centres undefined)	1.9%	3.16µM*	-3.6	-4.0%	-2.2%	-0.3%
Cc1ccc(-c2nn(CC(=O)NCc3cc(-c4nn(C)c(=O)c5ccccc45)ccc3C)c(=O)c3ccccc23)cc1	15.8µM*	-3.5%	-95.3*	?	?	?
COc1ccccc1CNS(=O)(=O)CCNCc1ccco1	-2.0%	nt	-6.7	i	-5.3%	21.0%
CN(C)CCNc1oc(COc2cccc(Cl)c2)nc1C#N	-18.7%	35.5µM*	12.1	nt	16.7%	5.0%
O=C1[C@H](Cc2ccccc2)NC/C=C\C[C@@H](c2ccc(Cl)cc2)N1Cc1ccccc1	nt	nt	nt	-0.2%	-12.7%	nt
C=CC[C@H](CC(=O)NCCO)C(=O)NC[C@@H](OC(=O)[C@@H](CC=C)Cc1ccc(F)cc1)c1ccccc1	-14.8%	nt	-7.4	-19.3%	-23.5%	-25.9%
COc1ccc(NS(=O)(=O)c2cccc(C(=O)NCC(c3ccc(OC)cc3)N3CCOCC3)c2)cc1 (centres undefined)	1.2%	4.5%	27.1	-3.4%	-11.2%	-19.3%
Cc1ccc(CNS(=O)(=O)c2cc3c(cc2Cl)NC(=O)CO3)o1	-8.0%	31.6µM*	0.0	-17.4%	0.0%	nt
CCOc1ccccc1-n1c(SCC(=O)Nc2ccccc2C(=O)O)nc2ccccc2c1=O	?	15.5%	-80.7*	-13.0%	-7.9%	22.7%
CC1=C(C)CC2C(C1)C(=O)c1ccc(Br)cc1S2(=O)=O (centres undefined)	-24.4%	-24.5%	-34.0	?	-9.8%	4.5%
O=C(CN1CCN(c2ccccc2F)CC1)N1N=CCC1c1ccccc1 (centres undefined)	-7.8%	-3.4%	?	nt	nt	?
CC(=O)Nc1nc(C)c(-c2csc(Nc3cccc([N+](=O)[O-])c3)n2)s1	-25.7%	-16.5%	-9.0	5.01µM*	?	?
Cc1cc(C)c2nc3sc(=Cc4ccc(-c5ccccc5C(=O)O)o4)c(=O)n3c2c1	-14.5%	nt	26.1	i	3.3%	nt
O=C(CCOc1ccccc1)N(Cc1cccnc1)c1nc2c(F)cc(F)cc2s1	-16.5%	5.62µM*	33.6	-9.8%[7.34 µM]	-3.0%[7.34 µM]	nt
COc1cccc(-c2ccc(NC(=O)C3CCCN(Cc4cnc(C)n4C)C3)cc2)c1 (centres undefined)	-20.6%	2.1%	?	-14.1%	-26.0%	?
CC12CCC(C(=O)NCCCN3CCOCC3)(C(Br)C1=O)C2(C)C (centres undefined)	8.5%	-12.8%	44.6	-0.5%	-7.6%	-15.6%
Cc1cc(Cl)c(C)c(S(=O)(=O)N2CCN(C(=O)C3CCCO3)CC2)c1Cl (centres undefined)	-26.9%	-11.0%	3.2	-2.2%	-5.4%	?
N#Cc1ccc(-c2ccc(OCC(=O)Nc3cccnc3)cc2)cc1	?	1.6%	-68.8*	-10.7%	-14.5%	?
O=C(COc1ccccc1)N(Cc1cccnc1)c1nc2c(F)cc(F)cc2s1	19.2%	-1.4%	0.0	-16.8%	-4.5%	nt
COC(=O)c1ccc(CC2(C)C(=O)Nc3ccc(OC(F)(F)F)cc32)o1 (centres undefined)	-22.3%	nt	-8.7	-7.2%	-16.5%	nt
CCN1C(=O)N[C@@H](CCc2ccccc2)[C@@H](C(=O)OC)[C@H]1C	-18.6%	2.24µM*	8.0	-26.5%	-14.5%	-14.9%
Cc1[nH]c2ccccc2c1/C=C/c1c[nH]c2ccccc12	nt	nt	nt	22.6%	8.4%	nt
COc1cc(N=c2ssnc2Cl)cc(OC)c1OC	?	?	16.9	i	-15.6%	-2.2%
CC(=O)N1CCN(c2ccc(NCc3ccc4c(c3)OCO4)cc2)CC1	-19.0%	?	-27.4	i	-7.0%	-17.4%
Cc1ccc(Cl)cc1NC(=O)c1ccc(CSc2nnnn2C)cc1	-2.8%	-29.1%	-60.7*	nt	-7.4%	?
SMILES	FMDV inh	Sm TGR block	HCMV antiviral	Vaccinia mCherry	Vaccinia Venus	HCV inhibitor
O=C(O)CCCCCCCC(=O)O	-0.4%	8.8%	6.9	-13.4%	-11.0%	-16.3%[8.37 µM]
Cc1ccc(N=Nc2c(O)n(CN3CCOCC3)c3ccccc23)cc1	45.2%	-29.0%	nt	-17.6%	21.8%	-12.4%
NC1=NC[C@H](c2ccccc2)N1CCc1cc(C(F)(F)F)cc(C(F)(F)F)c1	?	2.4%	-70.7*	10µM*	10µM*	?
COc1ccc(-c2csc(Nc3cccc(C)n3)n2)cc1	14.9%	-22.6%	253.4	?	-20.4%	?
CC1CN(Cc2c(O)ccc3c(=O)c(-c4ccccc4Cl)coc23)CC(C)O1 (centres undefined)	-2.9%	-24.5%	8.4	nt	nt	-0.4%
COc1ccc(C)c2sc(N(Cc3cccnc3)C(=O)CCc3ccccc3)nc12	-6.7%	6.9%	+	-16.3%	-5.5%	nt
Cc1cccc(-n2ncc3c2CCCC3NC(=O)CCN2CCCO2)c1C (centres undefined)	0.0%	-29.6%	-75.9*	-20.2%	-15.0%	?
O=C1OC(c2ccccc2)C(O)=C1c1ccccc1 (centres undefined)	11.7%	nt	17.0	-10.0%	-8.9%	5.9%
NC(=S)N=Nc1c(O)n(Cc2ccc(Br)cc2)c2ccccc12	0.0%	0.6%	-27.3	1µM*	1µM*	1µM*
O=C(NCc1ccc2c(c1)OCO2)C1CCN(S(=O)(=O)c2ccc(F)cc2)CC1	-15.4%	0.3%	-26.2	nt	nt	1.6%
O=C(c1ccccc1)N1CCN(c2ccc(NCc3ccc4c(c3)OCO4)cc2)CC1	?	-11.2%	-35.0	?	7.4%	11.2µM*
COc1ccc(OC)c(NC(=O)CSc2nnnn2C2CCCC2)c1	-19.7%	-12.9%	4.0	-9.9%	9.3%	-12.2%
COc1ccc(CNC(=O)c2cnc3scc(C)n3c2=O)cc1	0.0%	-3.6%	3.0	-9.0%	-8.5%	0.2%
Cc1cc(F)ccc1N1CCC(N2CCN(CCC(C)C)C(CCO)C2)CC1 (centres undefined)	0.0%	1.6%	37.3	?	?	10µM*
COC(=O)C1=C(C)NC(=O)C1(Nc1ccc(Cl)cn1)C(F)(F)F (centres undefined)	5.9%	-4.7%	14.1	-18.0%	-8.1%	10.5%
Cc1ccc2c(c1)c1c3n2CCN(C(=O)CCl)C3CCC1 (centres undefined)	?	22.4µM*	-18.7	?	-14.3%	22.4µM*
COc1cc(-c2cc(OC)c3c(C)oc(C)c3c(=O)c2)ccc1OC(=O)c1ccccc1F	?	-1.3%	115.9	-4.0%	10.0%	nt
CCN(C[C@H]1N[C@@](CC)(C(=O)OC)[C@H]2C(=O)N(Cc3ccccc3)C(=O)[C@@H]12)C(=O)Nc1ccc(Cl)cc1	-13.1%	nt	-19.0	-27.6%	-17.9%	-13.5%[8.37 µM]
O=C1NC(=O)C(Cc2cccs2)C(=O)N1	-22.5%	39.8µM*	23.3	-3.1%	2.8%	2.4%
